# Measurements from PMC8384837, “Expanding the binding specificity for RNA recognition by a PUF domain”.
# Residue numbers refer to the chain shown, from its start.
# Assays:
# Assay in all cases: yeast three-hybrid, YBZ-1, SC-Leu-His + 0.5 mM 3-AT, 4 days
# Conditions in all cases: tags: N-Gal4 AD-HA kept; label: inside an RPR1-promoter hybrid RNA with tandem MS2 sites; ssRNA
# [1] = target: PUM1 PUF domain R4-DHG (Homo sapiens, UniProt Q14671 828-1176, N971D;Q975G)
# In short: (§1)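 Matching RNA elements and Pumilio-1 PUF domain libraries, randomized at the three base-contacting residues of every repeat, were co-expressed from a centromeric plasmid in strain YBZ-1 (LexA–MS2 coat fusion, HIS3 reporter). The repeat regions were PCR-amplified and Illumina-sequenced from cells grown four days on SC-Leu (input) or SC-Leu-His + 0.5 mM 3-AT (selection). The interaction score is the log change in variant frequency from input to selection. It is computed in log2, with a pseudocount of 1 for absent variants.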
# [2] = target: T1, PUM1 PUF domain R6-VWL (Homo sapiens, UniProt Q14671 828-1176, N1043V;Y1044W;Q1047L)
# T1 sequence: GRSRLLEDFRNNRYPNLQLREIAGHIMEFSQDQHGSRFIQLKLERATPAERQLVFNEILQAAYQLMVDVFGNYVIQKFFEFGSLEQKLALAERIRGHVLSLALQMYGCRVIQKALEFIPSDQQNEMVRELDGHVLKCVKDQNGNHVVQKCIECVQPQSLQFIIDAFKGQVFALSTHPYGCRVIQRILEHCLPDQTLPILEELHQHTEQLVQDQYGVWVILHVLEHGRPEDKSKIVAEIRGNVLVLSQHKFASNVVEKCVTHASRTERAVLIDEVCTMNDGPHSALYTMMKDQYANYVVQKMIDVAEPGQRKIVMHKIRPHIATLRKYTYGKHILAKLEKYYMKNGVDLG
# In short: as §1
# [3] = target: T2, PUM1 PUF domain R6-LWL (Homo sapiens, UniProt Q14671 828-1176, N1043L;Y1044W;Q1047L)
# T2 sequence: T1 sequence with V216L
# In short: as §1
# [4] = target: PUM1 PUF domain R5-PRI (Homo sapiens, UniProt Q14671 828-1176, C1007P;Q1011I)
# In short: as §1
# [5] = target: PUM1 PUF domain R4-AMC (Homo sapiens, UniProt Q14671 828-1176, N971A;H972M;Q975C)
# In short: as §1
# [6] = target: PUM1 PUF domain R3-GYH (Homo sapiens, UniProt Q14671 828-1176, C935G;R936Y;Q939H)
# In short: as §1
# [7] = target: PUM1 PUF domain R5-FRG (Homo sapiens, UniProt Q14671 828-1176, C1007F;Q1011G)
# In short: as §1
# [8] = target: PUM1 PUF domain R8-RHY (Homo sapiens, UniProt Q14671 828-1176, N1122R;Y1123H;Q1126Y)
# In short: as §1
# [9] = target: PUM1 PUF domain R7-GIR (Homo sapiens, UniProt Q14671 828-1176, S1079G;N1080I;E1083R)
# In short: as §1
sequence,measurement,setting,value
GGCUAGAACUAGUGGAUCCCCCGGCGCCCGGCGGCUCGAGCCCGGGUAAGUGUAAAUAGUCUGCAUGCCGCCGGGCGCCAUGCCUGCAGGUCGACUCUAGAAAACAUG,binding signal,[1],3.07 log2 enrichment (interaction score)
same,binding signal,[2],4.01 log2 enrichment (interaction score)
same,binding signal,[3],3.89 log2 enrichment (interaction score)
same,binding signal,[4],4.45 log2 enrichment (interaction score)
same,binding signal,[5],3.21 log2 enrichment (interaction score)
GGCUAGAACUAGUGGAUCCCCCGGCGCCCGGCGGCUCGAGCCCGGGUAAGUGUAAUUAGUCUGCAUGCCGCCGGGCGCCAUGCCUGCAGGUCGACUCUAGAAAACAUG,binding signal,[6],2.58 log2 enrichment (interaction score)
GGCUAGAACUAGUGGAUCCCCCGGCGCCCGGCGGCUCGAGCCCGGGUAAGUGUCAAUAGUCUGCAUGCCGCCGGGCGCCAUGCCUGCAGGUCGACUCUAGAAAACAUG,binding signal,[7],2.42 log2 enrichment (interaction score)
GGCUAGAACUAGUGGAUCCCCCGGCGCCCGGCGGCUCGAGCCCGGGUAAGUGUUAAUAGUCUGCAUGCCGCCGGGCGCCAUGCCUGCAGGUCGACUCUAGAAAACAUG,binding signal,[7],2.88 log2 enrichment (interaction score)
GGCUAGAACUAGUGGAUCCCCCGGCGCCCGGCGGCUCGAGCCCGGGUAAGCGUAAAUAGUCUGCAUGCCGCCGGGCGCCAUGCCUGCAGGUCGACUCUAGAAAACAUG,binding signal,[8],4.97 log2 enrichment (interaction score)
GGCUAGAACUAGUGGAUCCCCCGGCGCCCGGCGGCUCGAGCCCGGGUAAGUUUAAAUAGUCUGCAUGCCGCCGGGCGCCAUGCCUGCAGGUCGACUCUAGAAAACAUG,binding signal,[9],3.02 log2 enrichment (interaction score)
GGCUAGAACUAGUGGAUCCCCCGGCGCCCGGCGGCUCGAGCCCGGGUAAGUGUACAUAGUCUGCAUGCCGCCGGGCGCCAUGCCUGCAGGUCGACUCUAGAAAACAUG,binding signal,[5],2.52 log2 enrichment (interaction score)
